Measurements: PubChem BioAssay AID1347417 (National Center for Advancing Translational Sciences (NCATS), 2020)
The campaign covered roughly 120,000 compounds. About 5,300 (4.4%) were called active. About 22% were inconclusive and are not listed. Shown is part of a subset that was picked to be rich in actives. Values without a mark were called inactive. Calls follow the shape of the dose curve; as a rule, active = well fitted inhibition curve with a large enough effect; inconclusive = small, poorly fitted or top-dose-only effect; inactive = no such curve, though single readings can be large or run the other way.

experiment: qHTS Primary assay for Inhibitors of Plasmodium falciparum Dd2 growth in vitro; also: nearly all actives have a fitted effect of over 65% in size;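 as to activity, negative = inhibition: plate controls were DMSO vehicle for no effect and reference drug for full effect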; conditions: P. falciparum Dd2 growth, SYBR Green, 72 h; series mostly up to 28.9 µM; activity, negative = inhibition: at the top concentration
Excerpt: Malaria, a parasitic disease spread to humans through the bite of a Plasmodium infected Anopheles mosquito, continues to be a global health burden affecting millions of people, with an estimated 228 million cases and 405,000 deaths in 2018. Concerns about safety and limitations of current antimalarial treatments strongly emphasize the need to develop new therapeutic options. The scarce number of chemotypes and validated drug targets with efficacy against the liver stage, have hindered development of new antimalarials. To address this, a chemoprophylactic drug discovery effort was conducted through a combined phenotypic high-throughput asexual blood stage and liver stage screen, providing a robust foundation to identify liver-stage active lead chemotypes. Compounds were initially screened against Plasmodium falciparum Dd2 strain parasites using a in vitro SYBRGreen-1 based 72 hr proliferation assay to identify novel chemotypes to advance to liver stage assays. NIH/NCATS Early Translation Branch Assay Submitter (PI): Anton Simeonov Ph.D.
Malaria-vivax Assay Protocol: PROTOCOL TABLE (as described by Inglese et al., 2007) SEQUENCE No. (e.g., 1, 2, 3, etc.); […] (e.g., Cells, Incubation, Reagent, etc.); VALUE; DESCRIPTION SEQUENCE, Parameter, Description 1; Reagent; 3 uL complete malaria growth medium, 1536 TC treated Black clear bottom plate 2; Controls; 23 nL positive control artesunate (300 nM final) to column 1; Neutral control DMSO to columns 2-4 3; Compound; 23 nL of compounds in dose response concentration (29 uM to 0.5 nM final) 4; Reagent; 5 uL malaria infected red blood cells (2.5% hematocrit final, 0.3% parasitemia 5; Time; 72 hours at 37C (5% O2, 5% CO2, 90% N2; 95% Rh) 6; Reagent; 2 uL lysis buffer/SYBRGreen-1, 25 sec shake immediately following dispense 7; Time; ~16 hours at 37C (5% O2, 5% CO2, 90% N2; 95% Rh) 8; Detector; EnVision (PerkinElmer) bottom read at 485/14nm excitation and 535/25 nm emission NOTES (numbers refer to sequence above): 1; Complete Malaria Growth Media: 1X RPMI-1640 w/L-glutamine, 5.5g/L Albumax II, 367 uM Hypoxanthine, 25 mM HEPES, 0.25% Sodium Bicarbonate, 35 uM Gentamicin sulfate 2; Controls were added using the Kalypsis Pintool (Wako USA) equipped with 1536 pinhead 3; Compounds were added in a 7-point, titration with a high final concentration of 29 uM by Pintool from seven inter-plate titrations of library plates and two DMSO control plates at the beginning and end (see Yasgar et al., 2008). 4; Red blood cells infected with Plasmodium falciparum Dd2 parasites were used. 6; Lysis buffer: 20 mM Tris-HCl, 10 mM EDTA, 0.16% Saponin, 1.6% Triton-X, 10X SYBR Green. REFERENCE: Inglese J, Shamu CE, Guy RK. 2007. Reporting data from high-throughput screening of small-molecule libraries. Nat Chem Biol. doi:10.1038/nchembio0807-438 Yasgar A, Shinn P, Jadhav A, Auld D, Michael S, Zheng W, Austin CP, Inglese J, Simeonov A. 2008. Compound Management for Quantitative High-Throughput Screening. J Lab Autom 13:79-89. doi:10.1016/j.jala.2007.12.004
Potency is read from the fitted curve at half-maximal effect.

Row | SMILES | activity, negative = inhibition | Potency | outcome
1 | CN(C)C[C@@H]1CN(C)C[C@H]1NC(=O)C1CCC1 | 32.2% |  | 
2 | O=C(NCCC1CCN(C(=O)Nc2ccccc2F)CC1)c1ccccc1 |  |  | inactive
3 | CCCCN1C(=O)c2[nH]nc(-c3ccccc3O)c2C1c1cccc(OCc2ccccc2)c1 (centres undefined) |  | 3.16 µM (active) | 
4 | COc1ccccc1-c1ccc(C(=O)O)cc1 |  |  | inactive [at 44.1 µM]
5 | CCCS(=O)(=O)N1CC[C@H]2C(=O)NCCCCCCN(Cc3ccncc3)[C@@H]2C1 | 23% |  | 
6 | Cc1ccccc1Nc1nn2c(=O)c3ccc(C(=O)NCCc4ccc(Cl)cc4)cc3nc2s1 |  | 3.16 µM (active) | 
7 | CCOc1ccc(C(=O)Nc2ccc3nc4c(c(Nc5ccccc5OC)c3c2)CCCC4)cc1 |  | 11.2 µM (active) | 
8 | Cc1ccc(C2CCN(C(=O)c3cnn(-c4ccccc4Cl)c3C3CCN(C(=O)OC(C)(C)C)CC3)C2)cc1 (centres undefined) |  | 3.98 µM (active) | 
9 | COc1ccc(NC(=O)CSc2nccn2C2CCCC2)cc1OC | 98.7% |  | 
10 | COc1ccc(CN2CC[C@@H]3CN(S(C)(=O)=O)[C@@H]3C2)c(OC)c1 |  |  | inactive
11 | O=C(NC1CCCN(c2cc(-c3ccc(Cl)cc3)[nH]n2)C1)c1ccncc1 (centres undefined) | -9.77% |  | 
12 | CCc1cccc(NC(=O)c2cnc(N3CCOCC3)c3ccccc23)c1 | -1.56% |  | 
13 | Cc1ccc2c(c1)N1C(=O)OC[C@@H]1CCN(C(=O)c1ccnc(Cl)c1)C2 | 14% [at 44.1 µM] |  | 
14 | COc1ccc(Cl)cc1NC(=O)Cn1c(=O)c2ccccc2n2nncc12 | -12.2% |  | 
15 | O=C(CCc1conc1-c1ccccc1)NCc1ccco1 | 8.66% |  | 
16 | CCc1cc(=O)n(CC(=O)Nc2cccc(C(C)=O)c2)c(-c2ccccc2)n1 |  |  | inactive
17 | O=C(Cn1ccn2nc(-c3ccccc3)c(CO)c2c1=O)Nc1cc(F)ccc1Cl | 5.55% |  | 
18 | O=C(Cn1nc2c(cc1=O)CCCCC2)Nc1nc(-c2ccncc2)cs1 | -14.3% |  | 
19 | O=C(c1ccc(C(F)(F)F)cc1)N1CCn2c(nn(-c3cccc(Cl)c3)c2=O)C1 | -12.9% |  | 
20 | CCc1nc2c(=O)n(CC(=O)NCc3ccc(Cl)cc3)nc(C)c2s1 | -13.1% |  | 
21 | COc1ccc(-c2nccc3c(=O)cc(N(C)c4ccccc4)oc23)cn1 |  |  | inactive [at 44.1 µM]
22 | Cn1cc(-c2cc(-c3cccnc3)c3cncn3c2)cn1 | -7.39% [at 44.1 µM] |  | 
23 | O=C1CC2CCN(Cc3cccnc3)CC2CCN1 (centres undefined) | 9.65% [at 44.1 µM] |  | 
24 | CNC(=O)[C@@H]1CN(C(=O)c2ccco2)C[C@H]1COC | 7.02% |  | 
25 | Cn1cc(CNC(=O)C[C@@H]2C[C@H]3O[C@H](CNC(=O)Nc4cccs4)[C@@H](O)[C@H]3O2)cn1 | 13.5% |  | 

Row | SMILES | activity, negative = inhibition | Potency | outcome
26 | CN1CCCN(S(=O)(=O)c2cccs2)c2ccccc21 | -16.5% |  | 
27 | COc1ccc(-c2cc3nc4c(c(=O)n3[nH]2)CN(C(=O)c2ccc(C)nc2)CC4)cc1 | -16.8% [at 5.79 µM] |  | 
28 | O=C(CSc1nccn1-c1ccc(F)cc1)Nc1cccc2ccccc12 | 14% |  | 
29 | CN(CC(=O)N1CCCC(Cc2nncn2-c2ccccc2)C1)S(=O)(=O)c1cccs1 (centres undefined) |  |  | inactive
30 | COc1ccc(-c2nc(CN3CCOC(CN)C3)c(C)o2)c2ccccc12 (centres undefined) |  | 12.6 µM (active) | 
31 | CCOC(=O)C1CCCN(C(=O)Cc2ccc(N(Cc3cccc(F)c3)C(=O)c3ccco3)cc2)C1 (centres undefined) |  | 3.98 µM (active) | 
32 | O=C1CC(c2ccccc2)N(C(=O)CNC(=O)NCc2ccc(F)cc2)CCCCCN1 (centres undefined) | 24.2% |  | 
33 | Cc1ccc(F)cc1NC(=O)CCSc1nc(-c2ccco2)cc(C(F)(F)F)n1 |  | 0.794 µM (active) | 
34 | CC(=O)NCC1Cn2cccc2CN1Cc1ccccc1 (centres undefined) |  |  | inactive
35 | O=c1[nH]c(C2CCCN(Cc3ccccn3)C2)nn1-c1ccc(Cl)cc1 (centres undefined) |  | 1.41 µM (active) | 
36 | CC(C)(C)C(=O)N1CCC(c2nn(-c3ccc(F)cc3)c(=O)[nH]2)CC1 |  |  | inactive [at 44.1 µM]
37 | O=C(NC1CCCC1)N1CCC(c2noc(-c3ccccc3)n2)C1 (centres undefined) | 13.8% [at 5.79 µM] |  | 
38 | COc1ccccc1C(=O)N1CCCC(n2cc(-c3nc(-c4ccccc4)no3)nn2)C1 (centres undefined) | -20.6% |  | 
39 | O=C(CN1C(=O)COc2ccc(C(=O)COc3ccc(Cl)cc3F)cc21)NCCc1ccccc1 | -23.5% |  | 
40 | O=C(NC1CCCCC1)N1C[C@@H]2C[C@H](C1)c1c(NS(=O)(=O)c3ccccc3)ccc(=O)n1C2 | 20.8% |  | 
41 | Cc1ccccc1CN1CCc2ncc(C(=O)NCCOc3ccccc3)n2CC1 | 10.2% [at 44.1 µM] |  | 
42 | Clc1ccc(CN2CCC3(CC2)CC(c2ccccc2)=NO3)cc1 | -16.7% |  | 
43 | Cn1nccc1CN1CCc2nc(C3CC3)nc(-c3ccc(O)cc3)c2C1 |  |  | inactive
44 | CCN1C(=O)CCN(C(=O)c2cnn(C)c2)CC12CCOCC2 | 8.57% |  | 
45 | COc1cccc(-n2c(=O)c3c(C)c(C(=O)N(C)C)sc3n(CC(=O)NCCc3ccc(OC)c(OC)c3)c2=O)c1 | -23.1% |  | 
46 | COC[C@@H]1CN(C(=O)COc2cccc(C)c2)C[C@H]1c1nc(C)no1 | -10.3% |  | 
47 | O=c1n(CC2CC2)nc2n1CCC(NS(=O)(=O)Cc1ccccc1)CC2 (centres undefined) |  |  | inactive
48 | O=C(CCc1ccccc1)NCCn1cccc1-c1nc(-c2ccc3c(c2)OCO3)no1 |  | 7.08 µM (active) | 
49 | Cc1ccc(C2=NC3(CCN(C(=O)c4ccc(C#N)cc4)CC3)ON2)cc1 |  | 4.47 µM (active) | 
